Source: PMC11062922 (Nature Chemical Biology, 2023)
Where two headings read alike, the source gives them in different places.

What was measured:
MARK4 = conditions: read-out: apparent Kd, n = 1
NTRK1 = conditions: read-out: apparent Kd, n = 1
[1] = compound concentrations:100 nM and 1000 nM (sheet 'Lestaurtinib' of Supplementary Table 1),run:Lestaurtinib_02724_R3,Plate:MR021
[2] = compound concentrations:100 nM and 1000 nM (sheet 'Lestaurtinib' of Supplementary Table 1),run:Lestaurtinib_02741_R2,Plate:MR023
[3] = compound concentrations:100 nM and 1000 nM (sheet 'Lestaurtinib' of Supplementary Table 1),run:Lestaurtinib_02741_R3,Plate:MR023
[4] = compound concentrations:100 nM and 1000 nM (sheet 'Lestaurtinib' of Supplementary Table 1),run:Lestaurtinib_02748_R1,Plate:MR024

Lestaurtinib
potency estimated from few doses (MARK4; [1]): 0.113 µM | potency estimated from few doses (MARK4; [2]): 0.144 µM | potency estimated from few doses (MARK4; [3]): 0.0824 µM | potency estimated from few doses (MARK4; [4]): 0.151 µM | potency estimated from few doses (MARK4; compound concentrations:100 nM and 1000 nM (sheet 'Lestaurtinib' of Supplementary Table 1),run:Lestaurtinib_02748_R2,Plate:MR024): 0.0978 µM | potency estimated from few doses (MARK4; compound concentrations:100 nM and 1000 nM (sheet 'Lestaurtinib' of Supplementary Table 1),run:Lestaurtinib_02748_R3,Plate:MR024): 0.0987 µM | potency estimated from few doses (MARK4; compound concentrations:100 nM and 1000 nM (sheet 'Lestaurtinib' of Supplementary Table 1),run:Lestaurtinib_02752_R1,Plate:MR025): 0.0842 µM | potency estimated from few doses (MARK4; compound concentrations:100 nM and 1000 nM (sheet 'Lestaurtinib' of Supplementary Table 1),run:Lestaurtinib_02752_R3,Plate:MR025): 0.113 µM | potency estimated from few doses (MARK4; compound concentrations:100 nM and 1000 nM (sheet 'Lestaurtinib' of Supplementary Table 1),run:Lestaurtinib_02765_R1,Plate:MR026): 0.0861 µM | potency estimated from few doses (MARK4; compound concentrations:100 nM and 1000 nM (sheet 'Lestaurtinib' of Supplementary Table 1),run:Lestaurtinib_02765_R3,Plate:MR026): 0.0953 µM | potency estimated from few doses (MARK4; compound concentrations:100 nM and 1000 nM (sheet 'Lestaurtinib' of Supplementary Table 1),run:Lestaurtinib_02766_R1,Plate:MR027): 0.154 µM | potency estimated from few doses (MARK4; compound concentrations:100 nM and 1000 nM (sheet 'Lestaurtinib' of Supplementary Table 1),run:Lestaurtinib_02766_R2,Plate:MR027): 0.0636 µM | potency estimated from few doses (MARK4; compound concentrations:100 nM and 1000 nM (sheet 'Lestaurtinib' of Supplementary Table 1),run:Lestaurtinib_02766_R3,Plate:MR027): 0.0767 µM | potency estimated from few doses (MARK4; compound concentrations:100 nM and 1000 nM (sheet 'Lestaurtinib' of Supplementary Table 1),run:Lestaurtinib_02768_R1,Plate:MR028): 0.0921 µM | potency estimated from few doses (MARK4; compound concentrations:100 nM and 1000 nM (sheet 'Lestaurtinib' of Supplementary Table 1),run:Lestaurtinib_02768_R3,Plate:MR028): 0.0806 µM | potency estimated from few doses (MARK4; compound concentrations:100 nM and 1000 nM (sheet 'Lestaurtinib' of Supplementary Table 1),run:Lestaurtinib_02795_R1,Plate:MR022): 0.115 µM | potency estimated from few doses (MARK4; compound concentrations:100 nM and 1000 nM (sheet 'Lestaurtinib' of Supplementary Table 1),run:Lestaurtinib_02795_R2,Plate:MR022): 0.157 µM | potency estimated from few doses (MARK4; compound concentrations:100 nM and 1000 nM (sheet 'Lestaurtinib' of Supplementary Table 1),run:Lestaurtinib_02802_R2,Plate:MR029): 0.086 µM | potency estimated from few doses (MARK4; compound concentrations:100 nM and 1000 nM (sheet 'Lestaurtinib' of Supplementary Table 1),run:Lestaurtinib_02802_R3,Plate:MR029): 0.0778 µM | potency estimated from few doses (MARK4; compound concentrations:100 nM and 1000 nM (sheet 'Lestaurtinib' of Supplementary Table 1),run:Lestaurtinib_02896_R2,Plate:MR030): 0.141 µM | potency estimated from few doses (MARK4; compound concentrations:100 nM and 1000 nM (sheet 'Lestaurtinib' of Supplementary Table 1),run:Lestaurtinib_02896_R3,Plate:MR030): 0.0874 µM | potency estimated from few doses (MARK4; compound concentrations:100 nM and 1000 nM (sheet 'Lestaurtinib' of Supplementary Table 1),run:Lestaurtinib_03172_R1,Plate:MR031): 0.0868 µM | potency estimated from few doses (MARK4; compound concentrations:100 nM and 1000 nM (sheet 'Lestaurtinib' of Supplementary Table 1),run:Lestaurtinib_03172_R2,Plate:MR031): 0.297 µM | potency estimated from few doses (MARK4; compound concentrations:100 nM and 1000 nM (sheet 'Lestaurtinib' of Supplementary Table 1),run:Lestaurtinib_03252_R1,Plate:MR032): 0.0416 µM | potency estimated from few doses (MARK4; compound concentrations:100 nM and 1000 nM (sheet 'Lestaurtinib' of Supplementary Table 1),run:Lestaurtinib_03252_R2,Plate:MR032): 0.0595 µM | potency estimated from few doses (MARK4; compound concentrations:100 nM and 1000 nM (sheet 'Lestaurtinib' of Supplementary Table 1),run:Lestaurtinib_03260_R1,Plate:MR033): 0.469 µM | potency estimated from few doses (MARK4; compound concentrations:100 nM and 1000 nM (sheet 'Lestaurtinib' of Supplementary Table 1),run:Lestaurtinib_03260_R2,Plate:MR033): 0.609 µM | potency estimated from few doses (MARK4; compound concentrations:100 nM and 1000 nM (sheet 'Lestaurtinib' of Supplementary Table 1),run:Lestaurtinib_03260_R3,Plate:MR033): 0.165 µM | potency estimated from few doses (NTRK1; compound concentrations:100 nM and 1000 nM (sheet 'Lestaurtinib' of Supplementary Table 1),run:Lestaurtinib_02339_R2,Plate:MR001): 1.58 µM | potency estimated from few doses (NTRK1; compound concentrations:100 nM and 1000 nM (sheet 'Lestaurtinib' of Supplementary Table 1),run:Lestaurtinib_02339_R3,Plate:MR001): 1.91 µM | potency estimated from few doses (NTRK1; compound concentrations:100 nM and 1000 nM (sheet 'Lestaurtinib' of Supplementary Table 1),run:Lestaurtinib_02364_R1,Plate:MR002): 0.893 µM | potency estimated from few doses (NTRK1; compound concentrations:100 nM and 1000 nM (sheet 'Lestaurtinib' of Supplementary Table 1),run:Lestaurtinib_02364_R2,Plate:MR002): 0.971 µM | potency estimated from few doses (NTRK1; compound concentrations:100 nM and 1000 nM (sheet 'Lestaurtinib' of Supplementary Table 1),run:Lestaurtinib_02364_R3,Plate:MR002): 0.789 µM | potency estimated from few doses (NTRK1; compound concentrations:100 nM and 1000 nM (sheet 'Lestaurtinib' of Supplementary Table 1),run:Lestaurtinib_02381_R1,Plate:MR004): 0.763 µM | potency estimated from few doses (NTRK1; compound concentrations:100 nM and 1000 nM (sheet 'Lestaurtinib' of Supplementary Table 1),run:Lestaurtinib_02381_R2,Plate:MR004): 0.626 µM | potency estimated from few doses (NTRK1; compound concentrations:100 nM and 1000 nM (sheet 'Lestaurtinib' of Supplementary Table 1),run:Lestaurtinib_02381_R3,Plate:MR004): 1.33 µM | potency estimated from few doses (NTRK1; compound concentrations:100 nM and 1000 nM (sheet 'Lestaurtinib' of Supplementary Table 1),run:Lestaurtinib_02407_R1,Plate:MR005): 1.58 µM | potency estimated from few doses (NTRK1; compound concentrations:100 nM and 1000 nM (sheet 'Lestaurtinib' of Supplementary Table 1),run:Lestaurtinib_02422_R1,Plate:MR006): 1.59 µM | potency estimated from few doses (NTRK1; compound concentrations:100 nM and 1000 nM (sheet 'Lestaurtinib' of Supplementary Table 1),run:Lestaurtinib_02422_R2,Plate:MR006): 1.42 µM | potency estimated from few doses (NTRK1; compound concentrations:100 nM and 1000 nM (sheet 'Lestaurtinib' of Supplementary Table 1),run:Lestaurtinib_02437_R2,Plate:MR007): 1.49 µM | potency estimated from few doses (NTRK1; compound concentrations:100 nM and 1000 nM (sheet 'Lestaurtinib' of Supplementary Table 1),run:Lestaurtinib_02437_R3,Plate:MR007): 0.113 µM | potency estimated from few doses (NTRK1; compound concentrations:100 nM and 1000 nM (sheet 'Lestaurtinib' of Supplementary Table 1),run:Lestaurtinib_02438_R1,Plate:MR008): 1 µM | potency estimated from few doses (NTRK1; compound concentrations:100 nM and 1000 nM (sheet 'Lestaurtinib' of Supplementary Table 1),run:Lestaurtinib_02438_R2,Plate:MR008): 1.53 µM | potency estimated from few doses (NTRK1; compound concentrations:100 nM and 1000 nM (sheet 'Lestaurtinib' of Supplementary Table 1),run:Lestaurtinib_02443_R1,Plate:MR009): 0.796 µM | potency estimated from few doses (NTRK1; compound concentrations:100 nM and 1000 nM (sheet 'Lestaurtinib' of Supplementary Table 1),run:Lestaurtinib_02473_R1,Plate:MR010): 0.695 µM | potency estimated from few doses (NTRK1; compound concentrations:100 nM and 1000 nM (sheet 'Lestaurtinib' of Supplementary Table 1),run:Lestaurtinib_02473_R2,Plate:MR010): 0.826 µM | potency estimated from few doses (NTRK1; compound concentrations:100 nM and 1000 nM (sheet 'Lestaurtinib' of Supplementary Table 1),run:Lestaurtinib_02482_R2,Plate:MR011): 0.894 µM | potency estimated from few doses (NTRK1; compound concentrations:100 nM and 1000 nM (sheet 'Lestaurtinib' of Supplementary Table 1),run:Lestaurtinib_02482_R3,Plate:MR011): 0.649 µM | potency estimated from few doses (NTRK1; compound concentrations:100 nM and 1000 nM (sheet 'Lestaurtinib' of Supplementary Table 1),run:Lestaurtinib_02487_R2,Plate:MR012): 1.15 µM | potency estimated from few doses (NTRK1; compound concentrations:100 nM and 1000 nM (sheet 'Lestaurtinib' of Supplementary Table 1),run:Lestaurtinib_02487_R3,Plate:MR012): 0.921 µM | potency estimated from few doses (NTRK1; compound concentrations:100 nM and 1000 nM (sheet 'Lestaurtinib' of Supplementary Table 1),run:Lestaurtinib_02496_R1,Plate:MR013): 0.946 µM | potency estimated from few doses (NTRK1; compound concentrations:100 nM and 1000 nM (sheet 'Lestaurtinib' of Supplementary Table 1),run:Lestaurtinib_02496_R2,Plate:MR013): 1.4 µM | potency estimated from few doses (NTRK1; compound concentrations:100 nM and 1000 nM (sheet 'Lestaurtinib' of Supplementary Table 1),run:Lestaurtinib_02496_R3,Plate:MR013): 0.828 µM | potency estimated from few doses (NTRK1; compound concentrations:100 nM and 1000 nM (sheet 'Lestaurtinib' of Supplementary Table 1),run:Lestaurtinib_02566_R2,Plate:MR014): 0.898 µM | potency estimated from few doses (NTRK1; compound concentrations:100 nM and 1000 nM (sheet 'Lestaurtinib' of Supplementary Table 1),run:Lestaurtinib_02572_R1,Plate:MR015): 0.81 µM | potency estimated from few doses (NTRK1; compound concentrations:100 nM and 1000 nM (sheet 'Lestaurtinib' of Supplementary Table 1),run:Lestaurtinib_02572_R3,Plate:MR015): 0.974 µM | potency estimated from few doses (NTRK1; compound concentrations:100 nM and 1000 nM (sheet 'Lestaurtinib' of Supplementary Table 1),run:Lestaurtinib_02577_R2,Plate:MR016): 1.3 µM | potency estimated from few doses (NTRK1; compound concentrations:100 nM and 1000 nM (sheet 'Lestaurtinib' of Supplementary Table 1),run:Lestaurtinib_02584_R2,Plate:MR017): 1 µM | potency estimated from few doses (NTRK1; compound concentrations:100 nM and 1000 nM (sheet 'Lestaurtinib' of Supplementary Table 1),run:Lestaurtinib_02601_R1,Plate:MR018): 1.58 µM | potency estimated from few doses (NTRK1; compound concentrations:100 nM and 1000 nM (sheet 'Lestaurtinib' of Supplementary Table 1),run:Lestaurtinib_02601_R2,Plate:MR018): 0.673 µM | potency estimated from few doses (NTRK1; compound concentrations:100 nM and 1000 nM (sheet 'Lestaurtinib' of Supplementary Table 1),run:Lestaurtinib_02601_R3,Plate:MR018): 0.924 µM | potency estimated from few doses (NTRK1; compound concentrations:100 nM and 1000 nM (sheet 'Lestaurtinib' of Supplementary Table 1),run:Lestaurtinib_02606_R2,Plate:MR019): 1.21 µM | potency estimated from few doses (NTRK1; compound concentrations:100 nM and 1000 nM (sheet 'Lestaurtinib' of Supplementary Table 1),run:Lestaurtinib_02606_R3,Plate:MR019): 1.6 µM | potency estimated from few doses (NTRK1; compound concentrations:100 nM and 1000 nM (sheet 'Lestaurtinib' of Supplementary Table 1),run:Lestaurtinib_02624_R1,Plate:MR020): 1.3 µM | potency estimated from few doses (NTRK1; compound concentrations:100 nM and 1000 nM (sheet 'Lestaurtinib' of Supplementary Table 1),run:Lestaurtinib_02624_R2,Plate:MR020): 0.614 µM | potency estimated from few doses (NTRK1; compound concentrations:100 nM and 1000 nM (sheet 'Lestaurtinib' of Supplementary Table 1),run:Lestaurtinib_02624_R3,Plate:MR020): 0.873 µM | potency estimated from few doses (NTRK1; compound concentrations:100 nM and 1000 nM (sheet 'Lestaurtinib' of Supplementary Table 1),run:Lestaurtinib_02724_R2,Plate:MR021): 0.691 µM | potency estimated from few doses (NTRK1; [1]): 0.628 µM | potency estimated from few doses (NTRK1; compound concentrations:100 nM and 1000 nM (sheet 'Lestaurtinib' of Supplementary Table 1),run:Lestaurtinib_02741_R1,Plate:MR023): 0.772 µM | potency estimated from few doses (NTRK1; [2]): 0.783 µM | potency estimated from few doses (NTRK1; [3]): 1.33 µM | potency estimated from few doses (NTRK1; [4]): 0.922 µM
